The whole screen tested about 360,000 compounds, of which about 780 (0.22%) were called active. What follows is part of a selection rich in actives, with near analogues and random picks from the rest. Values without a mark were called inactive. Cut-off read from the data, not from the text of the source: active = inhibition above about 8.5% (passing the limit was not always enough); inconclusive = no clear call, values can overlap the other calls.
system: Mycobacterium tuberculosis FadD28 fatty-acid-AMP ligase; assay: inhibitors of FadD28 bisubstrate probe binding, primary screen, biochemical, fluorescence polarization, single point (AID 588549); conditions: at 12.5 µM, hits give high values

SMILES	inhibition
O=C(COC(=O)CNS(=O)(=O)c1ccc(F)c(F)c1F)NC1CCCC1	-2.7%
CCCNC(=O)c1cc(C2CCCCN2C(=O)OC)on1 (centres undefined)	-0.481%
CCOc1ccc(CCNC(=O)CN2C(=O)NC3(CCc4ccccc43)C2=O)cc1OCC (centres undefined)	-4.62%
CCC(C)C(CO)NC(=O)/C=C/[C@H]1O[C@@H](n2cnc3c(NC(=O)c4ccccc4)ncnc32)[C@H](O)[C@@H]1O (some centres undefined)	-0.392%
Cc1nnc(Nc2ccccc2F)s1	-1.11%
O=S(=O)(NCCCCCCNS(=O)(=O)c1c(F)cccc1F)c1ccc2c(c1)OCCO2	-2.1%
COCCCn1c(-c2cccs2)nc2nc3ccccc3nc21	-0.0615%
OC1CN=C2Sc3ccccc3N2C1 (centres undefined)	-1.93%
Cc1ccc(N(Cc2ccc(C(=O)Nc3ccccc3C(=O)NCc3ccco3)cc2)S(C)(=O)=O)cc1C	-1.65%
COCCN(C(=O)c1ccccc1F)c1c(N)n(Cc2ccccc2)c(=O)[nH]c1=O	-1.47%
CC(C(=O)Nc1ccc(F)c(F)c1F)N1CCCCCC1 (centres undefined)	-6.4%
COc1cc(C(O)c2nc(-c3cnn(C)c3)cs2)ccc1F (centres undefined)	-2.58%
O=[N+]([O-])c1cc(Cl)cc(/C=N/NC(=S)Nc2cc(S(=O)(=O)N3CCOCC3)ccc2Cl)c1O	22.5% (active)
CC12CCC(=O)N1C(C(=O)Nc1ccc(F)c(F)c1F)CS2 (centres undefined)	-2.85%
Cc1ccc(S(=O)(=O)N(C)C)cc1NC(=O)COC(=O)c1c(C)noc1C	-3.04%
N[C@@H](Cc1ccccc1)C(=O)N1CCC(C(=O)NCC(=O)Nc2ccc(F)cc2)CC1	0.565%
COc1ccccc1CNC(=O)CSc1nc(=O)n(Cc2ccncc2)c2c1CCC2	-0.173%
COc1cc(CCC(=O)N2CCN(c3ccccc3Cl)CC2)cc(OC)c1OC	67.4% (active)
COc1ccccc1CNC(=O)c1ccc(Cl)c(S(=O)(=O)N2CCCC2)c1	1.35%
OC(CNC1CCCC1)COc1ccc(F)cc1 (centres undefined)	-4.58%
Cc1ccccc1-c1csc(C(O)c2cccc(Cl)c2)n1 (centres undefined)	-5.7%

SMILES	inhibition
O=C1c2ccccc2C2=Nc3ccccc3SC(c3ccccc3F)C12 (centres undefined)	-4.89%
CN(C)c1ccc(Nc2c3c4c(cccc4n(C)c2=O)C(=O)c2ccccc2-3)cc1	-0.49%
CC1CCCC(C)N1C(=O)COC(=O)COc1ccccc1C#N (centres undefined)	-1.75%
CC1CC(C)CN(C(=O)COC(=O)c2ccc3ncsc3c2)C1 (centres undefined)	-1.75%
COc1cc(-c2nnn(CC(=O)NCc3ccccc3)n2)cc(OC)c1OC	0.0025%
OCc1ccc(-c2ccccc2)c(-c2ccccc2)c1	-0.325%
COCCN1Cc2cccc(C(=O)Nc3ccccc3OC)c2C1=O	-3.48%
CCc1ccc(-c2cc(C)no2)cc1S(=O)(=O)NCCc1ccc(S(N)(=O)=O)cc1	-1.2%
CCNC(=O)NC(=O)C(C)OC(=O)C1CCN(S(=O)(=O)c2ccccc2F)CC1 (centres undefined)	-0.363%
O=C(O)c1[nH]c2ccccc2c1C(c1cccc(O)c1)c1c(C(=O)O)[nH]c2ccccc12	28.9% (active)
CCn1nnc2cc(C(=O)Nc3ccc(C(=O)OC(C)C)cc3)ccc21	-3.75%
CC(Nc1ccccc1)c1cccnc1 (centres undefined)	-4.94%
CSc1ccc(CN2CCC2(C)C(=O)Nc2ccc(C)c(O)c2)cc1 (centres undefined)	-2.96%
Cc1cccc(CN2CCN(C3CN(Cc4ccccc4)S(=O)(=O)C3)CC2)c1 (centres undefined)	-1.16%
Cc1ccc(S(=O)(=O)N2C[C@H]3C(=O)C[C@@H](c4cccc5ccccc45)N(S(=O)(=O)c4ccc(C)cc4)[C@H]3C[C@H]2c2ccc(Cl)cc2)cc1	-2.51%
Cc1nn(C(C)CC(=O)O)c(C)c1C (centres undefined)	-1.05%
COC(=O)C1(C)CC1(c1ccccc1)c1ccccc1 (centres undefined)	-0.161%
Cc1ccc(C(c2sc3nc(C)nn3c2O)N2CCN(c3ccc(F)cc3)CC2)cc1 (centres undefined)	-3.79%
O=C(CN1C(=O)NC2(CCCC2)C1=O)NCC1CCCO1 (centres undefined)	-1.47%
O=[N+]([O-])c1ccc(C=Nc2ccc(Cl)cc2Cl)s1	-1.01%
CN1C(=O)CC(c2ccccc2)C1=O (centres undefined)	-1.61%

SMILES	inhibition
COc1cccc(C(=O)Oc2cc(C)[nH]c(=O)c2[N+](=O)[O-])c1	-0.419%
Cc1cc(OCC(=O)N2CCN(c3ncccn3)CC2)ccc1Cl	-3.44%
O=C(O)C(c1ccccc1)N1C(=O)/C(=C\c2ccc(-c3cccc(Cl)c3)o2)SC1=S (centres undefined)	13% (active)
CC/C(=N\NC(=O)c1ccccc1O)c1c(O)n(Cc2ccccc2)c(=O)[nH]c1=O	17.8% (active)
COc1ccccc1C(=O)NC(=S)NC12CC3CC(CC(C3)C1)C2	-0.832%
COc1ccc(OC)c(C(=O)c2coc3ccc(O)c(CN4CCOCC4)c23)c1	-2.66%
Cc1ccc(C(O)P(=O)(OC(C)C)c2ccc(N(C)C)cc2)cc1 (centres undefined)	0.612%
COc1ccc(Br)cc1/C=N/Nc1ccc(S(=O)(=O)Nc2ccccc2C(=O)O)cc1[N+](=O)[O-]	-1.21%
CCOc1c(Br)cc(/C=C2\C(=O)N(CCC#N)N=C2C)cc1OC	-4.34%
COCCN(CCOC)c1nc(N)c2c(N)nc3c(c2c1C#N)CC(=O)N3Cc1ccc(Cl)cc1	39.6% (active)
O=C(Nc1ccc(N2CCOCC2)c(Cl)c1)c1ccc(S(=O)(=O)N2CCOCC2)cc1	-1.1%
Cc1ccc(/C([O-])=C(/C(=S)NCc2ccco2)[n+]2ccccc2)cc1[N+](=O)[O-]	1.32%
O=S(=O)(NCC1OCCc2ccccc21)c1ccccc1 (centres undefined)	-0.133%
Cc1ccc(NC(=O)C(c2ccccc2)N2CCN(C(=O)c3ccco3)CC2)cc1 (centres undefined)	-0.809%
Cc1nnc(CN(C)Cc2cn[nH]c2-c2ccc(-c3ccccc3)cc2)o1	-1.34%
COCCNC(=O)c1ccc2nc(Cc3ccc(OC)c(OC)c3)oc2c1	-2.89%
CCCCN=C1N/C(=C\c2ccco2)C(=O)N1c1ccccc1	-0.549%
CCCn1c(=S)[nH]c2ccc(C(F)(F)F)cc21	-2.34%
CC(=O)Nc1ccc(S(=O)(=O)NCCC(=O)N2CCN(c3ccccc3Cl)CC2)cc1	-0.39%
CN(C(=O)CN1C(=O)CCSc2ccc(S(=O)(=O)N3CCCC3)cc21)c1ccccc1	-0.827%
CC(C)C(NC(=O)c1c(F)cccc1F)C(=O)NNC(=O)c1ccccc1 (centres undefined)	-3.91%

SMILES	inhibition
Cc1cc(-c2ccc(C)c(S(=O)(=O)Nc3ccc(S(N)(=O)=O)cc3)c2)on1	14.4% (active)
COc1ccc(C(=O)NCc2ccc(C)cc2)cc1S(=O)(=O)N1CCCC1	28% (active)
COCCCNC(NC(=O)c1ccc(OC)cc1)C(Cl)(Cl)Cl (centres undefined)	-3.52%
O=C(Nc1c2c(nn1-c1ccccc1)CS(=O)(=O)C2)C1CCCC1	-0.538%
CC(C)Cc1nn2c(=O)cc(O)nc2s1	0.338%
Cc1ccc(S(=O)(=O)N2CCOCC2)cc1NC(=O)CSc1nnc(N)s1	1.4%
O=C1c2ccccc2C(=O)N1c1ccccc1S(=O)C(F)(F)F (centres undefined)	-3.78%
CCC(C)N1C(=O)S/C(=C/c2ccc(Sc3nc4ccccc4[nH]3)o2)C1=O (centres undefined)	-0.197%
COC(=O)C1CC2=C(CC(C)(C)CC2=O)N(c2ccccc2)C1=O (centres undefined)	1.35%
COc1ccc(C(=O)Nc2ccnn2C2CCN(Cc3ccncc3)CC2)cc1	-2.54%
CCN(CC(=O)NCc1ccc(F)cc1)S(=O)(=O)c1ccc(Cl)s1	-3.08%
C[C@H]1CN([C@@H](C)CO)C(=O)c2cc(C3=CCCCC3)cnc2O[C@@H]1CN(C)C(=O)Cc1ccccc1	-1.03%
COC(=O)C1CCN(C(=O)c2ccc3oc(Cc4ccc(Cl)cc4)nc3c2)CC1	-0.812%
Cc1ccc(CNC(=O)CCNS(=O)(=O)c2cccc3nonc23)cc1	0.736%
CCS(=O)(=O)Nc1ccc(C2=NN(S(=O)(=O)c3ccc(F)cc3)C(c3ccco3)C2)cc1 (centres undefined)	-3.77%
COc1cccc2c(C)c(C(=O)O)[nH]c12	15.1% (active)
Cc1nc(NC(=O)CN(C)S(=O)(=O)c2ccc(Cl)cc2)sc1C	0.291%
Cc1cc(-c2ccc(C)c(S(=O)(=O)NC(C)Cc3ccco3)c2)on1 (centres undefined)	-1.87%
COc1cc(C(=S)NCc2ccccc2)cc(Br)c1O	11% (active)
CCCCN1C(=O)C(CC(=O)NCc2cccs2)CC(C(=O)N2CCOCC2)=C1C (centres undefined)	-1.02%
CCN(CC)S(=O)(=O)c1ccc(N2CC(C(=O)NCc3cccnc3)CC2=O)cc1 (centres undefined)	-2.96%

Source: PubChem BioAssay AID588549 (Broad Institute, 2011)
